Source: PubChem BioAssay (Sanford-Burnham Center for Chemical Genomics)
The list is not random: actives were taken first. Their share in the collection is about 6.3%.
Mdm2-MdmX inh = inhibitors of human Mdm2-MdmX association, primary screen, cell-based, luminescence, split luciferase, SaOS-2, uHTS | Protein Mdm4 (Homo sapiens) + E3 ubiquitin-protein ligase Mdm2 (Homo sapiens), … | SaOS-2 split-luciferase Mdm2/MdmX complementation | inhibition, % at 8 µM | actives 3% (n = 330,000);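 active means inhibition of at least 50% at 8 µM in the primary screen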
tim23-1 inh = growth inhibitors of tim23-1 mutant yeast, primary screen, luminescence, uHTS; S. cerevisiae tim23-1 growth, BacTiter-Glo luminescence, 24 h; actives 1.3% (n = 330,000); inhibition, % at 20 µM;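 active means growth inhibition of the mutant yeast at or above 50%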;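 further: temperature-sensitive mutant grown at 25 °C; plate controls were DMSO-treated mutant yeast for no effect and medium wells lacking yeast for full effect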
MPTP block = mitochondrial permeability transition pore inhibitors, primary screen, biochemical, isolated mouse mitochondria, absorbance; Ca2+ swelling absorbance, 30 min; inhibition, % at 10 µM; actives 1.4% (n = 360,000);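 active means inhibition of 50% or more, scaled per plate between neutral and stimulator controls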;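 further: 0% = DMSO wells given calcium and 100% = 1 mM EGTA wells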
TIM10 inh = growth inhibitors of isogenic TIM10 control yeast, primary screen, counter-screen for tim10-1 yeast inhibitor project, luminescence, uHTS; S. cerevisiae TIM10 strain growth, BacTiter-Glo luminescence, 24 h; inhibition, % at 10 µM; actives 1.4% (n = 330,000); AID 463195, 2010;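 active means inhibition of 40% or more at the single tested concentration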;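 further: wild-type TIM10 isogenic control strain grown at permissive 25 °C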
tim10-1 inh = growth inhibitors of tim10-1 mutant yeast, primary screen, luminescence, uHTS; actives 2.2% (n = 330,000); S. cerevisiae tim10-1 ts strain growth, BacTiter-Glo, 24 h; inhibition, % at 20 µM;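 active means inhibition of at least 40%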;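 further: mutant grown at 25 °C; 0% = DMSO wells with yeast and 100% = wells holding no yeast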
Mdm2 MdmX conf = Mdm2-MdmX complex disruptors, retested hits, confirmation, luminescence, single concentration; shares compounds with Mdm2-MdmX inh; Mdm2-MdmX binding, luminescent assay; inhibition, % at 8 µM; actives 55% (n = 10,000); in the data active means inhibition above about 40%
Full FLuc ctr = full-length luciferase signal inhibition, confirmation, counter-screen for Mdm2/MdmX interaction inhibitor project, cell-based, single concentration, SaOS-2. shares compounds with Mdm2-MdmX inh. SaOS-2 full-length luciferase counterscreen, luminescence. inhibition, % at 8 µM. actives 77% (n = 6,200);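 active means mean inhibition at 8 µM reaching about 37%, which flags the compound as non-specific, limit read from the data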;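 further: p53-null SaOS-2 cells with luciferase driven by a doxycycline-inducible promoter; compound on cells about two nights before reading with doxycycline added after day one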
Numbers without * were called inactive; . = no result given.

SMILES | Mdm2-MdmX inh | tim23-1 inh | MPTP block | TIM10 inh | tim10-1 inh | Mdm2 MdmX conf | Full FLuc ctr
CC(C)OCc1c(C(=O)OC/C(O)=C(\C#N)c2nc3ccccc3[nH]2)oc2ccccc12 | 57* | -16 | 1 | -9 | -2 | -5 | .
CC1(c2ccccc2)CC(C)(C)N2C(=O)C3(C(C#N)=C(N)Oc4cc(O)ccc43)c3cccc1c32 (centres undefined) | 18 | 13 | -1 | 4 | 24 | . | .
Cc1nc2ccc([N+](=O)[O-])cc2[nH]1 | -32 | 12 | 0 | -8 | 1 | . | .
COc1ccc(N2CCN(Cc3cc(=O)oc4cc(-c5ccccc5)c(O)cc34)CC2)cc1 | 89* | 18 | -3 | -3 | 6 | 59* | 22
COC(=O)[C@@]12C[C@@H](CC(=O)N3CCSCC3)C(=O)N(Cc3cccc4ccccc34)C1=CCC(C)(C)C2 | . | . | -2 | . | . | . | .
COC(=O)[C@@]1(Cc2ccc(F)cc2)[C@H]2c3cc(C(=O)N(C)C)n(CCCNc4ncc(C(F)(F)F)cc4Cl)c3C[C@H]2CN1C(=O)c1ccccc1 | . | . | 0 | . | . | . | .
COc1ccc2nc(NC(=O)/C=C/c3ccc4c(c3)OCO4)sc2c1 | 83* | -12 | . | -10 | -2 | 52* | 35
COc1ccccc1CC1CC(=O)N(c2ccc([N+](=O)[O-])cc2)C1=O (centres undefined) | . | . | 1 | . | . | . | .
Nc1cc2c(cc1[N+](=O)[O-])-c1ccccc1C2=NO | . | . | 3 | . | . | . | .
COc1cc(C#Cc2c(-c3cncn3C)n(C)c3ccc(-c4cnc(OC)nc4)cc23)cc(OC)c1 | 66* | 41 | 2 | 10 | 30 | 39 | 63*
CCOC(=O)N1CCN(C(=O)C[C@@H]2C[C@@]3(C(=O)OC)CCCCC=C3N(Cc3ccccc3)C2=O)CC1 | . | . | 1 | . | . | . | .
COc1ccccc1OCC(O)Cn1c(=N)n(CCN2CCCCC2)c2ccccc21 (centres undefined) | 56* | -11 | 0 | -17 | -1 | 46* | 74*
COc1cc(NC(=O)CSc2nc(C3CC3)nc3ccccc23)cc(OC)c1 | 54* | 8 | 0 | 4 | 9 | -19 | .
C[C@@H]1CN([C@@H](C)CO)C(=O)CCCn2cc(nn2)CO[C@H]1CN(C)C(=O)c1cc(-c2ccccc2)on1 | . | . | 0 | . | . | . | .
COc1ccc(NC(=S)Nc2ccc(Oc3ccccc3)cc2)cc1 | 30 | -4 | 26 | 1 | 5 | . | .
Cc1ccc(CNc2cc(-c3nn4c(C)nnc4s3)ccc2C)s1 | 41 | 29 | 3 | 22 | 14 | . | .
Cc1cc2c(cc1C)-c1c(ssc1=Nc1ccc(S(N)(=O)=O)cc1)C(C)(C)N2 | 62* | 3 | 0 | 9 | 10 | 40* | 44*
Cc1cc2c(cc1C)-c1nnc(-c3ccc4ccccc4n3)n1C(C)(C)C2 | 70* | -22 | . | -47 | -33 | -1 | .
COc1ccc(-c2nc3cc(C)c(Br)c(C)n3c2Cc2ccc(C)cc2)cc1OC | . | . | 1 | . | . | . | .
COc1ccc(Cn2c3ccc(OC)cc3c3nc4ccccc4nc32)cc1 | 51* | 11 | 1 | -1 | 6 | 24 | .
CCOc1ccccc1C1C2=C(COC2=O)Nc2cc3c(cc21)OCO3 (centres undefined) | 69* | 13 | 2 | 5 | 18 | 57* | 65*
S=C(c1cn(CCOc2cccc3ccccc23)c2ccccc12)N1CCCC1 | -2 | 11 | -1 | 21 | 6 | . | .
O=[N+]([O-])c1ccc(C[n+]2cccc3c4ccccc4ccc32)cc1 | 19 | -1 | -1 | 5 | -3 | . | .
COc1ccc(-c2nc3c(Cl)cc(C(F)(F)F)cn3c2Cc2ccsc2)cc1OC | . | . | 2 | . | . | . | .
CCCC(C)(C)C(=O)N1CCC1(C)C(=O)Nc1cccc(OC)c1 (centres undefined) | . | . | 0 | . | . | . | .
SMILES | Mdm2-MdmX inh | tim23-1 inh | MPTP block | TIM10 inh | tim10-1 inh | Mdm2 MdmX conf | Full FLuc ctr
O=C(Cc1ccccc1)NS(=O)(=O)c1ccc(N=NN2CCOCC2)cc1 | 87* | 4 | 1 | 10 | 10 | -14 | .
CCC1CCCCN1CCCNC(=O)c1ccc(/C=C2/Sc3ccccc3NC2=O)cc1 (centres undefined) | 86* | 1 | 1 | -1 | 19 | 40 | 55*
CCc1ncc(C(O)c2ccc(Cl)cc2)n1Cc1ccccc1 (centres undefined) | . | . | 1 | . | . | . | .
COCCn1c(C)cc(C(=O)CSc2nnnn2C2CCCC2)c1C | 72* | 6 | 0 | -20 | -20 | 80* | 79*
CCOC(=O)c1ccc(Oc2cc(C)nc(SC)n2)cc1 | 56* | 12 | 2 | -12 | 13 | 58* | 49*
COc1ccc(NS(=O)(=O)c2cc(NC(=O)c3ccco3)ccc2N2CCCCC2)cc1 | 60* | 15 | 1 | 4 | 14 | 40 | 60*
O=C(O)C1=CCC=CC1C(=O)O (centres undefined) | . | . | 0 | . | . | . | .
CN(C)CCNc1oc(-c2ccccc2F)nc1C#N | -29 | -8 | -2 | 1 | -18 | . | .
O=C(NCCOc1ccccc1)c1ccccc1Cl | -62 | 9 | 0 | -8 | 8 | . | .
Cc1cc(C(=O)OCC(=O)NCc2ccco2)c(C)n1-c1ccc(F)cc1 | 56* | -19 | 0 | -12 | 14 | 52* | 66*
Cc1ccc(NS(=O)(=O)c2cc([N+](=O)[O-])ccc2N/N=C/c2sc(N3CCOCC3)nc2-c2ccccc2)c(C)c1 | 86* | 15 | 24 | -4 | 4 | 22 | .
COc1cc(/C=C(/C#N)C(=O)NCCc2c[nH]c3ccccc23)ccc1OCc1ccccc1F | 63* | 1 | 0 | 4 | 21 | 7 | .
CCOc1ccc(NC(=O)Nc2cccc(C(=O)O)c2)cc1 | 70* | 8 | -2 | -5 | -4 | 70* | 21
O=C(c1ccc(CS(=O)Cc2ccc(Cl)cc2)o1)N1CCN(c2ccccc2F)CC1 (centres undefined) | 18 | 23 | 0 | 14 | 10 | . | .
CCOC(=O)[C@]12CCCC=C1N(CCc1ccc(OC)c(OC)c1)C(=O)[C@H](CC(=O)NCCc1ccccc1OC)C2 | . | . | -2 | . | . | . | .
